BAZ2B inh: qHTS Assay for Inhibitors of BAZ2B | 4.4% of 360,000 active | AlphaScreen BAZ2B-H3K14Ac peptide displacement | AID 504333, 2011 | Potency, µM (series often up to 114 µM), without a hit: top-dose activity change, negative = inhibition, usual class: inhibitors | Bromodomain adjacent to zinc finger domain protein 2B (Homo sapiens), Q9UIF8; further: on the % scale 0 is the no-effect control and ±100 the full control effect; nearly all actives have a fitted effect of over 60% in size
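Inhibition is scored as reduced AlphaScreen emission. The BAZ2B/b-H3(5-23)K14Ac complex (50 nM each) in PBS pH 7.4, 0.01% Tween-20 meets compound (up to 110 uM) for 30 min at RT before bead addition.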
G9a block: qHTS Assay for Inhibitors of Histone Lysine Methyltransferase G9a; Histone-lysine N-methyltransferase EHMT2 (Homo sapiens), Q96KQ7; G9a H3K9 monomethylation, AlphaScreen, 2 h; Potency, µM (top dose mostly 102 µM), for inactives: at the highest dose activity, negative = inhibition, hits mostly inhibitors; 8.8% of 350,000 active; AID 504332, 2011; further: on the % scale 0 is the no-effect control and ±100 the full control effect; nearly all actives have a fitted effect of over 75% in size
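Step 1: enzyme (final 20 nM) with compound, 15 min RT. Step 2: substrate peptide 500 nM and SAM 20 uM, 2 h RT. Step 3: anti-H3K9me1 antibody and AlphaScreen beads, 10 min, then plate read.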
PLK1 PBD inh: qHTS for Inhibitors of PLK1-PDB (polo-like kinase 1 - polo-box domain): Primary Screen. 2.8% of 360,000 active. AID 720504, 2013. Plk1 PBD binding of FITC phosphopeptide, fluorescence polarization. Potency, µM, without a hit: max response, negative = inhibition, actives largely listed as inhibitors; further: series mostly up to about 57 µM; on the % scale 0 is the no-effect control and ±100 the full control effect; nearly all actives have a fitted effect of over 65% in size
HP1b binding inh: HTS for Inhibitors of HP1-beta Chromodomain Interactions with Methylated Histone Tails. Chromobox protein homolog 1 (Homo sapiens), P83916. AlphaScreen HP1-beta / biotin-H3K9me3 peptide binding. Potency, µM (top dose mostly 114 µM), for the others: top-dose activity change, negative = inhibition, hits mostly inhibitors. 0.56% of 390,000 active. AID 540317, 2011; further: nearly all actives have a fitted effect of over 70% in size
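Compound inhibition of the preformed complex between 50 nM HP1-beta and 50 nM biotinylated H3K9me3 peptide was read by AlphaScreen. Buffer was PBS pH 7.4 with 0.01% Tween-20. Incubations ran 30 min at room temperature, with 10 ug/mL donor/acceptor beads.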
Sfp PPTase inh: qHTS Assay for Inhibitors of Bacillus subtilis Sfp phosphopantetheinyl transferase (PPTase); 4'-phosphopantetheinyl transferase ffp (Bacillus subtilis), Q9F4F7; Biochemical Sfp PPTase activity, qHTS; Potency, µM, inactives show largest response in the series, negative = inhibition, actives largely listed as inhibitors; 3.5% of 310,000 active;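 further: the enzyme is Sfp with the accession as filed and its product quenches rhodamine fluorescence; 0% = enzyme reaction without inhibitor and -100% = no enzyme wells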
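Fluorescence-quenching assay: 15 nM Sfp-PPTase preincubated 15 min at room temperature with compound, then 5 uM rhodamine-CoA and 12.5 uM BHQ-2-labelled YbbR peptide added. Fluorescence (ex 525/em 598 nm) read at start and after 30 min; difference gives rate.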
JMJD2A Tudor: qHTS Assay for Inhibitors of JMJD2A-Tudor Domain; Lysine-specific demethylase 4A (Homo sapiens), O75164; AlphaScreen JMJD2A-Tudor / H3K4me3 peptide binding; Potency, µM (highest dose often 114 µM), for the others: at the top dose activity change, negative = inhibition, hits mostly inhibitors; 4.4% of 390,000 active; AID 504339, 2011; further: on the % scale 0 is the no-effect control and ±100 the full control effect; nearly all actives have a fitted effect of over 50% in size
Active calls of the source: *; [ ] = remark or other dose. A selection: hits, their analogues and other compounds. The true share with any hit is near 12%. The call rests on the fitted dose curve; in most records, active means well fitted curve in the direction sought with a large enough effect; inconclusive means small, poorly fitted or top-dose-only effect, or another doubt; inactive means no such curve, though single readings can be large; an effect the other way counts as inactive or inconclusive. Potency means the concentration at half of the fitted maximal effect.

How did CC12CCC(C(=O)NNc3ccc([N+](=O)[O-])cc3)(OC1=O)C2(C)C (centres undefined) do in these assays?
BAZ2B inh: -3%; G9a block: 4%; PLK1 PBD inh: -5%; HP1b binding inh: 33%; Sfp PPTase inh: 14%; JMJD2A Tudor: 1%

What do the screens show for `O=C(Oc1c(CN2CCOCC2)cc(Cl)c2cccnc12)c1ccccc1Br`?
BAZ2B inh: 20µM*; G9a block: -7%; PLK1 PBD inh: -2%; HP1b binding inh: 18%; Sfp PPTase inh: -5%; JMJD2A Tudor: 40µM*

Results for Cc1cccc(Cn2ncc3c4sc(C)cc4n(C)c3c2=O)c1 ?
JMJD2A Tudor: 11%

What do the screens show for `Cc1cccc(NCc2ccccc2)c1`?
BAZ2B inh: -11%; G9a block: 6%; PLK1 PBD inh: 0%; HP1b binding inh: 23%; Sfp PPTase inh: 3%; JMJD2A Tudor: -4%[11.4 µM]

Results for Cc1ccc2c(c1)c(C)c(C)n2CC(O)CN1CCOCC1 (centres undefined) ?
BAZ2B inh: 1%; G9a block: -22%[59 µM]; PLK1 PBD inh: -22%; HP1b binding inh: 10%; Sfp PPTase inh: 1%; JMJD2A Tudor: 79µM*

What do the screens show for `COc1ccc(Nc2nc(NCc3ccco3)nc(N/N=C/c3ccccc3F)n2)cc1`?
BAZ2B inh: inconclusive; G9a block: 10%[59 µM]; PLK1 PBD inh: -3%; HP1b binding inh: inconclusive; Sfp PPTase inh: 18%; JMJD2A Tudor: 50µM*

What do the screens show for `S=c1[nH]nc(-c2ccc(Cl)cc2)n1CCCN1CCOCC1`?
BAZ2B inh: 6%; G9a block: 40µM*; PLK1 PBD inh: -12%; HP1b binding inh: 16%; Sfp PPTase inh: 13%; JMJD2A Tudor: 10µM*

What do the screens show for `O=C(CCC1CCCCC1)NCCN1C2=NC[C@@H](Cc3ccccc3)N2C[C@H]1Cc1ccc(O)cc1`?
BAZ2B inh: -37%; G9a block: 17%[12.7 µM]; PLK1 PBD inh: -15%; HP1b binding inh: 21%; Sfp PPTase inh: -18%; JMJD2A Tudor: -35%

Results for CCn1c(-c2c(Cl)c(C)nn2C)n[nH]c1=S ?
BAZ2B inh: -5%; G9a block: 11µM*; PLK1 PBD inh: -6%; HP1b binding inh: -2%; Sfp PPTase inh: -13%; JMJD2A Tudor: 20µM*

What do the screens show for `CCOc1ccc(CNc2ccc3c(c2)ncn3C(C)(C)C)cc1`?
BAZ2B inh: inconclusive; G9a block: 79µM*; PLK1 PBD inh: -1%; HP1b binding inh: -31%; Sfp PPTase inh: -1%; JMJD2A Tudor: inconclusive

What do the screens show for `C/C=C/c1ccc(OCCCCOc2ccc(OC)cc2)c(OC)c1`?
BAZ2B inh: 43%; G9a block: 75%[59 µM]; PLK1 PBD inh: -7%; HP1b binding inh: 28%; Sfp PPTase inh: inconclusive; JMJD2A Tudor: 22%

Results for COc1ccc(Br)c(C(=O)N2CCN(S(=O)(=O)c3cccs3)CC2)c1 ?
BAZ2B inh: 89µM*; G9a block: -34%; PLK1 PBD inh: 0%; HP1b binding inh: 46%; Sfp PPTase inh: 8%; JMJD2A Tudor: -2%

What do the screens show for `NC(=O)c1ccsc1NC(=O)CCS(=O)(=O)c1ccc(Cl)cc1`?
BAZ2B inh: 1%; G9a block: 35µM*; PLK1 PBD inh: inconclusive; HP1b binding inh: 27%; JMJD2A Tudor: -19%

How did COc1ccccc1CNC(=O)c1cn(C)c2ccc(S(=O)(=O)N3CCCC3)cc2c1=O do in these assays?
BAZ2B inh: 9%; G9a block: 7%; PLK1 PBD inh: 3%; HP1b binding inh: 11%; Sfp PPTase inh: 17%; JMJD2A Tudor: 6%

How did CCOC(=O)C1=CNS(=O)(=O)NC1c1ccc(Br)cc1F (centres undefined) do in these assays?
PLK1 PBD inh: -18%; HP1b binding inh: 15%; JMJD2A Tudor: -19%

Screens: PubChem, National Center for Advancing Translational Sciences (NCATS)
